Screening data: PubChem, National Center for Advancing Translational Sciences (NCATS)
MARV entry inh – inhibitors of Marburg virus binding or cell entry; Marburg virus pseudotyped entry inhibition, cell reporter; Potency, µM (top dose mostly 37.8 µM), inactives show top-dose activity change, negative = inhibition, hits mostly inhibitors; 300,000 compounds, 1.8% hits; AID 540276; calls by dose curve; tested in HEK293 cells
LASV entry inh – blocks Lassa virus binding to or entry into cells; Lassa virus pseudotype entry inhibition, cell reporter; Potency, µM (top dose mostly 37.9 µM), inactives show top-dose activity change, negative = inhibition, usual class: inhibitors; 300,000 compounds, 1.2% hits; AID 540256; calls by dose curve; tested in HEK293 cells; also: nearly all actives have a fitted effect of over 50% in size
HCV inhibitor – blocks hepatitis C virus; Huh7.5.1 HCVcc-Cre infection, luciferase reporter, 44 h; 340,000 compounds, 3.4% hits; Potency, µM (doses to about 41.8 µM), inactives show at the highest dose activity change, negative = inhibition, most hits filed as inhibitors; active = well fitted inhibition curve with a large enough effect; inconclusive = small, poorly fitted or top-dose-only effect, or another doubt; inactive = no such curve, though single readings can be large or run the other way
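Reporter virus HCVcc-Cre (~0.5 moi) infects cells exposed to compound; seeding density 1,000 cells/well with 4 h settling beforehand. Luminescence, 15 sec read, taken 44 h post-infection following a 15 min RT substrate incubation.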
Vaccinia Venus – inhibitors of vaccinia virus (Venus reporter) | Vaccinia virus Venus reporter expression, fluorescence | Potency, µM (doses to about 36.5 µM), for inactives: at the top dose activity change, negative = inhibition, hits mostly inhibitors | 330,000 compounds, 0.46% hits; calls by dose curve; tested in A549 cells; also: nearly all actives have a fitted effect of over 30% in size
Vaccinia mCherry – inhibitors of vaccinia virus infection (mCherry reporter signal) | AID 720579 | Vaccinia virus mCherry reporter infection, fluorescence | 310,000 compounds, 0.63% hits | Potency, µM (top dose mostly 36.5 µM), for inactives: at the highest dose activity change, negative = inhibition, hits mostly inhibitors; calls by dose curve; tested in A549 cells; also: nearly all actives have a fitted effect of over 35% in size
* hit, by the source's call; [ ] = remark or other dose. Compounds with a hit are over-represented: about 4.6% of the library has one in this group of screens. % is scaled to controls: 0 for no effect and ±100 for the full control effect; potency is read from the fitted curve at half-maximal effect.

For Cc1ccc(-c2nnc(Nc3cccc(O)c3)c3ccccc23)cc1S(=O)(=O)N1CCOCC1 the results were LASV entry inh inconclusive, Vaccinia Venus -28% and Vaccinia mCherry -20%.
For CC(C)Cc1nc2cc(NS(=O)(=O)N(C)C)cc(C(=O)N3CCOCC3)c2n1C the results were Vaccinia Venus -5% and Vaccinia mCherry -13%.
COCCn1ccc2c(OCC(=O)NCc3ccccc3)cccc2c1=O was read as MARV entry inh 22%, LASV entry inh 1.6µM*, HCV inhibitor 6%, Vaccinia Venus -7% and Vaccinia mCherry -7%.
COc1ccc(S(=O)(=O)Nc2cc(C(C)C)c(O)cc2C)cc1 was read as MARV entry inh -15%, LASV entry inh 15%, HCV inhibitor inconclusive, Vaccinia Venus -25% and Vaccinia mCherry -29%.
Screening Cn1c(=O)c2c(nc(SCCN3CCCCC3)n2Cc2ccccc2)n(C)c1=O returned MARV entry inh inconclusive, LASV entry inh 4% and HCV inhibitor inconclusive.
Screening Cc1ccc2nc(NC(=O)Cc3cccs3)sc2c1 returned MARV entry inh inconclusive, LASV entry inh -5% and HCV inhibitor inconclusive.
For C/C(=N\Nc1nc(-c2ccccc2O)nc2ccccc12)c1ccccc1 the results were MARV entry inh -25%[46.1 µM], LASV entry inh -15%[46.1 µM], HCV inhibitor -4%, Vaccinia Venus -6% and Vaccinia mCherry -18%.
For CCOC(=O)c1c(C)[nH]c(C)c1S(=O)(=O)NCC(=O)NCc1ccc(C)cc1 the results were LASV entry inh 1%[46.1 µM], Vaccinia Venus -9% and Vaccinia mCherry -18%.
Screening Clc1ccc(OCc2nnc(SCc3nc4ccccc4[nH]3)n2Cc2ccco2)cc1 returned MARV entry inh inconclusive, LASV entry inh inconclusive and HCV inhibitor 10µM*.
`Cn1c(=O)c2c(nc(NCc3ccc4c(c3)OCO4)n2Cc2ccc(F)cc2)n(C)c1=O` gave MARV entry inh inconclusive, LASV entry inh -13% and HCV inhibitor 11µM*.
Screening COc1ccc(CCNC(=O)c2ccccc2Cl)cc1OC returned HCV inhibitor -11%.
For Cc1ccc(-c2nc(NC(=O)c3nn(C)cc3[N+](=O)[O-])sc2C)cc1C the results were MARV entry inh inconclusive, LASV entry inh 4µM*, HCV inhibitor inconclusive, Vaccinia Venus 13µM* and Vaccinia mCherry 10µM*.
Brc1ccc(-c2nc(-c3ccccn3)no2)o1 was read as MARV entry inh 7.9µM*, LASV entry inh 8.9µM*, HCV inhibitor -1%, Vaccinia Venus -25% and Vaccinia mCherry inactive.
`CNC[C@H](CC1CCCCC1)NC[C@H](CO)NCCc1cccc(C(F)(F)F)c1` gave HCV inhibitor inconclusive, Vaccinia Venus 20µM* and Vaccinia mCherry inconclusive.
For CCCN1C=CC(=C2C(=O)c3ccccc3C2=O)C=C1 the results were MARV entry inh 0.21µM*, LASV entry inh 0.21µM* and HCV inhibitor -6%.
Screening Cc1ccc(N(CC(=O)NCc2ccc(F)cc2)C(=O)CCC(=O)Nc2ccccn2)cc1C returned MARV entry inh inconclusive, LASV entry inh 1.4µM*, HCV inhibitor inconclusive, Vaccinia Venus -21% and Vaccinia mCherry -26%.
`Cc1ccc(C(=O)Nc2cc(Cl)ccc2-n2cncn2)s1` gave MARV entry inh 6%, LASV entry inh -2%[46.1 µM], HCV inhibitor inconclusive, Vaccinia Venus -7% and Vaccinia mCherry inactive.
`Cc1ccc(C(=O)c2oc3ccccc3c2NC(=O)Cc2ccccc2)cc1` gave MARV entry inh inconclusive, LASV entry inh inconclusive, Vaccinia Venus -6% and Vaccinia mCherry -6%.
Cc1cc(-c2ccc(S(=O)(=O)N(C)c3ccc(C)c(C)c3)s2)on1 was read as HCV inhibitor 11µM*.
Cc1cccc2c1-c1sc(C(=O)Nc3ccccc3N3CCN(C)CC3)cc1CO2 was read as MARV entry inh 16µM*, LASV entry inh inconclusive, HCV inhibitor -12%, Vaccinia Venus -24% and Vaccinia mCherry -19%.
`O=C(NCCc1ccccc1)c1cc(Sc2ccc(F)cc2F)nc2ccccc12` gave LASV entry inh -18%[46.1 µM], Vaccinia Venus -15% and Vaccinia mCherry -2%.
